Laboratory results published in PubChem BioAssay AID1159580 (chemical genetic matrix, 2015).
The whole screen tested about 5,500 compounds, of which about 2,000 (36%) were called active. Inconclusive results (about 18%) are left out. The list shows a part of the results. A number with no mark means an inactive call. Rule as the data show it: active = normalized growth mostly below about 0.91 (no sharp cut-off); inconclusive = no clear call, values can overlap the other calls; inactive = mostly above about 0.92.

Test: chemical genetic growth profiling, strain panel (AID 1159580);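 also: tested at 20 µM; growth read once vehicle control cultures reached saturation at 30 °C; 1 = growth at the plate median or of vehicle wells; lower values mean less growth of the strain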
Conditions: growth OD
[1] = S. cerevisiae deletion strains, locus YAL013W, strain DEP1, hits give low values
[2] = S. cerevisiae deletion strains, locus YBR229C, strain ROT2, hits give low values
[3] = S. cerevisiae deletion strains, locus YCL061C, strain MRC1, hits give low values
[4] = S. cerevisiae deletion strains, locus YDL101C, strain DUN1, hits give low values
[5] = S. cerevisiae deletion strains, locus YDR150W, strain NUM1, hits give low values
[6] = S. cerevisiae deletion strains, locus YEL061C, strain CIN8, hits give low values
[7] = S. cerevisiae deletion strains, locus YGR078C, strain PAC10, hits give low values
[8] = S. cerevisiae deletion strains, locus YHR030C, strain SLT2, hits give low values
[9] = S. cerevisiae deletion strains, locus YHR087W, strain rtc3, hits give low values
[10] = S. cerevisiae deletion strains, locus YJR043C, strain POL32, hits give low values
[11] = S. cerevisiae deletion strains, locus YJR075W, strain HOC1, hits give low values
[12] = S. cerevisiae deletion strains, locus YKL190W, strain CNB1, hits give low values
[13] = S. cerevisiae deletion strains, locus YLR039C, strain RIC1, hits give low values
[14] = S. cerevisiae deletion strains, locus YLR058C, strain SHM2 (second series), hits give low values
[15] = S. cerevisiae deletion strains, locus YLR085C, strain ARP6, hits give low values
[16] = S. cerevisiae deletion strains, locus YLR262C, strain YPT6, hits give low values
[17] = S. cerevisiae deletion strains, locus YML094W, strain GIM5, hits give low values
[18] = S. cerevisiae deletion strains, locus YMR219W, strain ESC1, hits give low values
[19] = S. cerevisiae deletion strains, locus YNL153C, strain GIM3, hits give low values
[20] = S. cerevisiae deletion strains, locus YNL298W, strain CLA4 (second series), hits give low values
[21] = S. cerevisiae deletion strains, locus YNL322C, strain KRE1, hits give low values
[22] = S. cerevisiae deletion strains, locus YNR030W, strain Alg12, hits give low values
[23] = S. cerevisiae deletion strains, locus YPL055C, strain LGE1, hits give low values
[24] = S. cerevisiae deletion strains, locus YPL241C, strain CIN2, hits give low values
[25] = S. cerevisiae deletion strains, locus YPR135W, strain CTF4, hits give low values

Compound: CC(=O)C1COc2ccc(C)cc2C1=O (stereo not drawn)
- normalized growth [1]: 0.972
- normalized growth [2]: 0.898 (active)
- normalized growth [3]: 0.916
- normalized growth [4]: 0.838 (active)
- normalized growth [5]: 0.984
- normalized growth [6]: 0.924
- normalized growth [7]: 0.952
- normalized growth [8]: 0.291 (active)
- normalized growth [9]: 0.916
- normalized growth (S. cerevisiae deletion strains, locus YJL187C, strain SWE1, hits give low values): 0.888 (active)
- normalized growth [10]: 0.931
- normalized growth [11]: 0.903
- normalized growth [12]: 0.832 (active)
- normalized growth [13]: 0.173 (active)
- normalized growth [14]: 0.923 (active)
- normalized growth [15]: 0.44 (active)
- normalized growth [16]: 0.176 (active)
- normalized growth [17]: 0.848 (active)
- normalized growth [18]: 0.928 (active)
- normalized growth (S. cerevisiae deletion strains, locus YMR263W, strain SAP30, hits give low values): 0.96
- normalized growth [19]: 0.954
- normalized growth [20]: 0.855
- normalized growth [21]: 0.979
- normalized growth [22]: 0.901
- normalized growth [23]: 0.93
- normalized growth [24]: 0.914
- normalized growth [25]: 0.58 (active)

Compound: c1ccc(Sc2c(-c3ccccc3)nc3ccccn23)cc1
- normalized growth [1]: 0.895 (active)
- normalized growth [2]: 0.9 (active)
- normalized growth [3]: 0.906 (active)
- normalized growth [4]: 0.929
- normalized growth [5]: 0.8
- normalized growth [6]: 0.869 (active)
- normalized growth [7]: 0.884 (active)
- normalized growth [8]: 0.193 (active)
- normalized growth [9]: 0.921
- normalized growth [10]: 0.93
- normalized growth [11]: 0.833 (active)
- normalized growth [12]: 0.79 (active)
- normalized growth [13]: 0.657 (active)
- normalized growth [14]: 0.899 (active)
- normalized growth [15]: 0.275 (active)
- normalized growth [16]: 0.78 (active)
- normalized growth [17]: 0.886
- normalized growth [18]: 0.897 (active)
- normalized growth [19]: 0.931
- normalized growth [20]: 0.781 (active)
- normalized growth [21]: 0.915 (active)
- normalized growth [22]: 0.714 (active)
- normalized growth [23]: 0.725 (active)
- normalized growth [24]: 0.692 (active)
- normalized growth [25]: 0.431 (active)
- normalized growth (S. cerevisiae strains, strain wild type, hits give low values): 0.92
